Bioassay records from PubChem BioAssay.
Compounds with a hit are over-represented: about 19% of the library has one in this group of screens.
CHX counter: Cycloheximide Counterscreen for Small Molecule Inhibitors of Shiga Toxin; cell reporter, cycloheximide protein synthesis inhibition counterscreen; AID 2314, 2010; max response, %; 300,000 compounds, 12% hits; in the data active = max response mostly above about 13%, no sharp cut-off; inactive = mostly below about 14%; note: read at 38.3 µM for the half of the compounds with a filed dose; 0% is about no effect
Shiga toxin inh: A qHTS for Small Molecule Inhibitors of Shiga Toxin; Vero cells, Shiga toxin protein synthesis inhibition reporter; inhibition, % at 38.7 µM; 290,000 compounds, 9.2% hits; AID 2315, 2010; in the data active = inhibition mostly above about 28%, no sharp cut-off; inactive = mostly below about 43%; note: 0% is about no effect
Pf growth 96h: Primary qHTS for delayed death inhibitors of the malarial parasite plastid, 96 hour incubation | P. falciparum luciferase reporter growth, 96 h | Potency, µM (titrated, usually from 28.7 µM), for inactives: at the highest dose activity change, negative = inhibition, most hits filed as inhibitors | 320,000 compounds, 6.9% hits | AID 504834, 2011; note: potency is the fitted concentration of half-maximal effect; % is set by controls: 0 for no effect and ±100 for the full control effect
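Two-generation exposure (96 h) targets delayed-death phenotype. Reporter parasites carrying integrated firefly luciferase, in red cells at 2% hematocrit and 0.05% parasitemia final, kept at 37 C, 5% CO2; luminescence loss indicates inhibition.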
Marburg entry inh: qHTS for inhibitors of binding or entry into cells for Marburg Virus; Marburg virus pseudotyped entry inhibition, cell reporter; Potency, µM (titrated, usually from 37.8 µM), without a hit: at the top dose activity change, negative = inhibition, most hits filed as inhibitors; 300,000 compounds, 1.8% hits; calls by dose curve; tested in HEK293 cells; note: potency is the fitted concentration of half-maximal effect; % is set by controls: 0 for no effect and ±100 for the full control effect
Pf growth 48h: Primary qHTS for delayed death inhibitors of the malarial parasite plastid, 48 hour incubation; Potency, µM (top dose mostly 28.7 µM), without a hit: at the highest dose activity change, negative = inhibition, actives largely listed as inhibitors; 310,000 compounds, 5.9% hits; AID 504832, 2011; P. falciparum luciferase growth in erythrocytes, 48 h; note: potency is the fitted concentration of half-maximal effect; % is set by controls: 0 for no effect and ±100 for the full control effect
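Erythrocytes infected with P. falciparum carrying an integrated firefly luciferase reporter (2% hematocrit, 0.1% parasitemia final) were exposed to compounds in RPMI 1640 with 0.5% Albumax at 37 C, 5% CO2. Growth inhibition was scored as reduced luminescence.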
Lassa entry inh: qHTS for Inhibitors of binding or entry into cells for Lassa Virus; 300,000 compounds, 1.2% hits; Lassa virus pseudotype entry inhibition, cell reporter; Potency, µM (titrated, usually from 37.9 µM), inactives show at the highest dose activity change, negative = inhibition, most hits filed as inhibitors; calls by dose curve; tested in HEK293 cells; note: potency is the fitted concentration of half-maximal effect; % is set by controls: 0 for no effect and ±100 for the full control effect; nearly all actives have a fitted effect of over 50% in size
Starred values were filed as active, the others as inactive; ? = inconclusive; . = no result given; + = active, no number; [ ] = another dose, or the depositor's remark. Unless noted, calls come from the whole dose curve; as a rule, active = well fitted inhibition curve with a large enough effect; inconclusive = small, poorly fitted or top-dose-only effect, or another doubt; inactive = no such curve, though single readings can be large or run the other way.

SMILES	CHX counter	Shiga toxin inh	Pf growth 96h	Marburg entry inh	Pf growth 48h	Lassa entry inh
CSCc1ccc(C(=O)NC(C)c2cnn(-c3ccccn3)c2C)o1 (centres undefined)	23.7*	48.2*	?	22.1%	-16.5%	-7.1%
Cc1cc(C)c(C)c(S(=O)(=O)NCCCn2ccnc2)c1C	-5.3	.	6.57µM*	5.1%[46.1 µM]	?	0.7%[46.1 µM]
Nc1ccc(C(=O)O)cc1S(=O)(=O)O	-4.0	-6.7	44.0%	11.5%	-1.0%	1.3%
CC(Sc1nnc(-c2cccs2)n1Cc1ccccc1)C(=O)NCc1ccc2c(c1)OCO2 (centres undefined)	-3.1	-20.5	8.28µM*	1.4%	.	?
Cc1cccc(Nc2nnc(-c3ccc(N4CCOCC4)c([N+](=O)[O-])c3)c3ccccc23)c1	-1.8	-5.1	?	2.24µM*	11.7µM*	10µM*
CCc1ccc2nc(NC(=O)CCCc3cccs3)sc2c1	33.1*	48.9*	-5.4%	?	.	?
CCc1ccc(NC(=O)CCCN2C(=O)C3CC=CCC3C2=O)cc1 (centres undefined)	72.3*	97.2*	-3.3%	?	-6.6%	?
O=C(Cc1c[nH]c2ccccc12)N[C@@H](Cc1c[nH]c2ccccc12)C(=O)O	-3.2	-11.5	17.8%	-2.8%[46.1 µM]	44.6%	21.0%[46.1 µM]
CCCS(=O)(=O)N1CCCC(c2nc(-c3cccc(OC)c3)no2)C1 (centres undefined)	17.8*	44.7	-2.0%	7.6%	28.8%	-34.5%[14.3 µM]
COc1ccc(-c2csc(NC(=O)c3cccc(N4C(=O)CCC4=O)c3)n2)cc1OC	.	.	-29.8%	?	?	-0.8%
CC(C)CCn1nnnc1C(c1ccc(N(C)C)cc1)N1CCN(C(=O)c2ccco2)CC1 (centres undefined)	-0.7	1.3	10.4µM*	?	?	?
CCOc1ccccc1NC(=O)Nc1ccc2c(c1)OCO2	36.6*	37.6*	64.8%	-2.2%[46.1 µM]	22.6%	-3.8%[46.1 µM]
Clc1ccc(SCc2cn3ccccc3n2)cc1	36.8*	53.6*	173.0%	?	175.5%	3.3%[46.1 µM]
O=C(NCc1ccccn1)Nc1cc(Cl)cc(Cl)c1	-0.8	-9.6	125.6%	.	?	.
Cc1ccc(CCNC(=O)C2CCC(=O)N(Cc3ccccc3F)C2)o1 (centres undefined)	40.2*	102.0*	7.5%	26.0%	?	?
O=C(NCc1ccccn1)C(=O)Nc1cccc2ccccc12	17.6	52.5	17.1%	?	20.9%	-8.2%[46.1 µM]
Cc1ccc(Cl)cc1NC(=O)c1oc2c(c1C)-c1[nH]ncc1CC2	.	.	.	?	.	24.3%[46.1 µM]
COc1ccc(CCNc2oc(COc3ccccc3F)nc2C#N)cc1OC	2.5	16.1	157.3%	?	?	?
Oc1ccc2c3c1O[C@H]1c4[nH]c5ccccc5c4C[C@@]4(O)C(C2)N(CC2CC2)CC[C@]314	-1.6	-8.2	.	.	.	.
COc1ccccc1CNC(=O)CSc1nc(-c2ccc(OC)c(OC)c2)cc(C(F)(F)F)n1	.	.	.	?	.	6.1%[46.1 µM]
COc1ccc(NC(=O)C(=O)NCC(c2cccnc2)N2CCc3ccccc32)cc1OC (centres undefined)	.	.	.	.	.	5.4%[46.1 µM]
COc1ccc(CCNc2oc(COc3ccccc3Cl)nc2C#N)cc1OC	6.9	22.9	3.7µM*	.	8.28µM*	.
Cc1ccc(NC(=O)Cn2nnc(-c3nc(-c4ccncc4)no3)c2N)cc1	.	.	.	.	.	3.5%[46.1 µM]
CCOC(=O)c1ccc(NC(=O)CSc2nnc(CC)o2)cc1	6.3	-4.3	17.5%	.	15.7%	.
O=C(/C=C/c1ccco1)NC(=S)Nc1ccccc1	41.6*	.	261.0%	.	9.5%	.
SMILES	CHX counter	Shiga toxin inh	Pf growth 96h	Marburg entry inh	Pf growth 48h	Lassa entry inh
CN(C(=O)c1ccc(NC(=O)Cc2ccc(NC(=O)C3CCCN(C(=O)CCc4ccccc4)C3)cc2)cc1)C1CC1 (centres undefined)	.	.	?	.	13.1µM*	.
COc1ccc(/C=C2\SC(=O)N(CCNC(=O)CN3C(=O)NC4(CCCC4)C3=O)C2=O)cc1	.	.	3.3%	11.0%	30.2%	-7.1%
CCn1cc(S(=O)(=O)Nc2ccc3c(c2)OCCO3)cn1	76.4*	76.9*	20.6%	-13.0%[14.2 µM]	104.3%	2.4%
CC1CCCCN1C(=O)Cc1ccc(Cl)cc1 (centres undefined)	13.6*	19.1	-16.1%	19.1%[46.1 µM]	23.1%	19.4%
CCC(=O)c1ccc(OCC(O)Cn2nc(C)cc2C)cc1 (centres undefined)	10.1	22.3	-12.7%	.	-9.6%	.
N=c1c2c(-c3ccccc3)c(-c3ccccc3)n(Cc3ccco3)c2ncn1CCN1CCOCC1	-4.6	12.9	11.5%	10.3µM*	?	?
Cc1ccc(Nc2nc(-c3c(C)nc4ncccn34)cs2)cc1	-0.6	-5.4	0.0%	?	?	?
S=C(NCCC1=CCCCC1)NCc1ccco1	22.5*	46.8*	27.6%	-27.0%[46.1 µM]	18.2%	?
CCOc1ccc(NC(=O)CSc2nccn2Cc2ccco2)cc1	31.0*	41.3*	0.0%	8.2%	?	14.6%
CC(C)Oc1nc(-c2ccc(Cl)cc2)nc2ccccc12	0.6	10.4	58.4%	.	22.9%	.
Cc1ccccc1OCC(=O)Nc1ccccc1CO	14.2	78.2*	-12.8%	?	48.7%	2.0%
CCOC(=O)CC1(NC(=O)C2CCC(=O)N(CCc3ccc(OC)cc3)C2)CCCCC1 (centres undefined)	28.5*	2.2	?	.	?	.
O=C(c1cc2ccccc2o1)N(Cc1nnc(-c2ccccc2Cl)o1)C1CC1	.	.	30.6%	?	11.5%	10.0%
COc1cc(OC)c(S(=O)(=O)NCc2ccco2)cc1S(=O)(=O)NCc1ccco1	9.7	5.4	96.2%	5.4%	5.6%	12.9%
CC(=O)CC(=O)Nc1ccn(-c2ccccc2)n1	-1.9	21.7	-66.4%	8.2%	.	9.2%
CC(OC(=O)C1CC(=O)N(Cc2ccco2)C1)C(=O)Nc1cccc(C#N)c1 (centres undefined)	.	.	22.2%	19.8%[46.1 µM]	?	7.2%
CCCC(=O)N(CCN1CCOCC1)c1nc2c(F)cc(F)cc2s1	8.2	26.5	42.0%	.	57.1%	.
CNc1ccccc1C(C)(C)c1cc(-c2ccc(F)cc2)no1	-7.8	-6.7	8.28µM*	?	?	-14.2%
O=C(CSc1nccn(-c2ccc(F)c(F)c2)c1=O)NC1CCCC1	.	.	27.4%	-9.8%	-5.3%	2.8%
Cc1occc1C(=O)NNC(=O)c1ccccc1C(=O)O	24.1*	69.3*	100.4%	?	100.5%	?
CCOC(=O)c1ccccc1NC(=O)c1cc(S(=O)(=O)N2CCOCC2)ccc1F	5.5	-16.7	87.3%	?	-9.5%	?
Cc1ccc(NC(=O)C2CCCN(S(=O)(=O)c3cnc[nH]3)C2)cc1F (centres undefined)	-2.3	2.6	?	.	2.0%	.
